D2 PAM-1: positive allosteric modulators of human D2 dopamine receptor | P14416 | HEK293 T-REx D2, calcium flux, EC20 dopamine potentiation | potentiation, % at 10 µM | actives 0.34% (n = 340,000);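 active means potentiation over 3 SD above the plate norm, cut at about 30% in these data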; further: 0% is about no effect
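Primary screen. Calcium kinetics in induced HEK293 T-REx D2 cells: compound pre-addition 180 s, EC20 dopamine, 180 s more.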
D2 ag-1: activates the human D2 dopamine receptor; actives 0.53% (n = 340,000); activation, % at 2 µM; P14416; HEK293 T-REx D2 cells, calcium flux agonist mode;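 active means activation over 3 SD above normal in the single-dose calcium agonist read, cut at about 30% in these data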; further: 0% is about no effect
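Tetracycline-induced HEK293 Trex cells with D2 receptor force-coupled to calcium signaling, plated overnight at 30 C and loaded with no-wash calcium dye. Calcium flux read kinetically for 180 s after compound addition; responses flag agonists.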
D2 antag: antagonizes the human D2 dopamine receptor; P14416; HEK293 TREx D2 cells, calcium flux, dopamine EC80; inhibition, % at 10 µM; actives 2% (n = 340,000); in the data active means inhibition above about 30%; inactive means below that, where a call was filed; further: 0% is about no effect
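Compounds are added to dye-loaded, induced HEK293 T-REx cells coupled to calcium release via D2; after a 3 min kinetic read an EC80 dopamine stimulus is given and fluorescence is recorded for 3 more min.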
D2 ag-2: human D2 receptor agonism in beta-arrestin assay; DiscoveRx PathHunter D2 beta-arrestin, luminescence, 90 min; 100% = 57 uM dopamine signal; actives 0.084% (n = 360,000); activation, % (no concentration beside the values); P14416; AID 624465; in the data active means activation above about 40%; inconclusive means between about 15% and that limit
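DiscoveRx PathHunter D2 beta-arrestin cells (2,100/well) attached overnight, then compound-stimulated 90 min at 37 C in HBSS/10 mM HEPES/0.1% Tween-20 buffer; beta-galactosidase complementation read by luminescence after 1 h at ambient temperature. Dopamine 57 uM final (EC100) as control.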
D2 PAM-2: potentiates the human D2 dopamine receptor allosterically; P14416; DiscoveRx D2 beta-arrestin cells, luminescence, 90 min; 100% = 57 uM dopamine signal; potentiation, % (no concentration beside the values); actives 0.23% (n = 360,000); AID 624464; in the data active means potentiation above about 50%; inconclusive means mostly about 30% to 49%
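PathHunter beta-arrestin assay in DiscoveRx D2 cells. Compounds were added with an EC20 of dopamine (50 nM final) for 90 min at 37 deg C. Luminescence was read 1 h after detection reagent, with 57 uM dopamine as the EC100 control.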
D3 ag: confirmation of human D3 dopamine receptor agonists, beta-arrestin. shares compounds with D2 ag-1. DiscoveRx D3 beta-arrestin cells, luminescence, 90 min. Potency, µM (titrated, usually from 76.9 µM), for inactives: at the highest dose activation, most hits filed as activators. actives 4% (n = 2,300). AID 720506;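 further: potency means the concentration at half of the fitted maximal effect; 100% = dopamine control response; nearly all actives have a fitted effect of over 70% in size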
Target sequence (P35462 whole entry, looked up): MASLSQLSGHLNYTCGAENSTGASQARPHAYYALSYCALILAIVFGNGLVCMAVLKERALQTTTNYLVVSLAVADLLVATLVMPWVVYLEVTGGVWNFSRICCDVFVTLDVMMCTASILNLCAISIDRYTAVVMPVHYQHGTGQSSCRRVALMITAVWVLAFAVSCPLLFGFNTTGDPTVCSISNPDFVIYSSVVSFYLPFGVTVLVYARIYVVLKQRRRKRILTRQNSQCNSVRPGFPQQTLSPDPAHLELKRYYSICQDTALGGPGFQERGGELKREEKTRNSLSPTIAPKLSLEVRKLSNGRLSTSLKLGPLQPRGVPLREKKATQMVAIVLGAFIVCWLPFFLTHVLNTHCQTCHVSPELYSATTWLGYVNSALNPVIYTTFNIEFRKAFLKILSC
D2 ag-3: D2 receptor agonism, beta-arrestin counterscreen | shares compounds with D2 ag-1 | Potency, µM (top dose mostly 76.9 µM), inactives show at the top dose activation, hits mostly activators | actives 5.9% (n = 2,300) | DiscoveRx PathHunter D2 beta-arrestin, luminescence, 90 min; response scale: percent relative to full dopamine signal; further: potency means the concentration at half of the fitted maximal effect; % of control where 0% means no effect; nearly all actives have a fitted effect of over 70% in size
An asterisk follows results filed as active. Only some compounds are listed: those with a hit (about 2.4% of all), similar ones and a draw of the others. Unless noted, the call rests on the fitted dose curve; in most records, active means well fitted activation curve with a large enough effect; inconclusive means small, poorly fitted or top-dose-only effect; inactive means flat fitted curve, though single readings scatter.

CCCC1CC(=O)NC1(C(=O)OCC)C(=O)OCC (stereo unspecified) was read as D2 ag-2 -1 and D2 PAM-2 -3.
`Cc1ccc(NC(=O)CCc2c(C)nc3ncnn3c2C)cc1Cl` gave D2 PAM-1 -8 and D2 ag-1 0.
For Cc1ccccc1NC(=O)CN1CCN(C(=O)c2ccco2)CC1 the results were D2 PAM-1 -11, D2 ag-1 44*, D2 antag -15, D2 ag-2 11, D2 PAM-2 4, D3 ag -6% and D2 ag-3 22%.
CC(c1nc2ccccc2c(=O)[nH]1)N1CCN(S(=O)(=O)c2ccc(F)c(Cl)c2)CC1 (stereo unspecified) was read as D2 ag-2 3 and D2 PAM-2 -3.
Screening O=S(=O)(c1cc(Cl)ccc1Cl)N1CCc2ccccc21 returned D2 PAM-1 -17, D2 ag-1 61*, D2 antag 37*, D2 ag-2 -1, D2 PAM-2 2, D3 ag -5% and D2 ag-3 4%.
`CC(Oc1ccc(F)cc1)C(=O)Nc1nc(-c2ccc(F)cc2)ns1` (stereo unspecified) gave D2 PAM-1 -1 and D2 ag-1 2.
O=C(Nc1ccc(NC(=O)c2ccc([N+](=O)[O-])cc2[N+](=O)[O-])cc1)c1ccco1 was read as D2 PAM-1 -13, D2 ag-1 47*, D2 antag 0, D2 ag-2 -1, D2 PAM-2 inconclusive, D3 ag inconclusive and D2 ag-3 13%.
Screening COc1ccc(CCNC(=O)CN2C(=O)COc3ccc(S(=O)(=O)N4CCCCCC4)cc32)cc1OC returned D2 PAM-1 5 and D2 ag-1 -1.
`COC(=O)C1CSC2c3ccccc3C(=O)N12` (stereo unspecified) gave D2 ag-2 -4 and D2 PAM-2 -10.
`COc1ccc(/C=C/C(=O)Nc2ccc3nc4c(c(Nc5ccc(OC)c(OC)c5)c3c2)CCCC4)cc1` gave D2 PAM-1 23 and D2 ag-1 0.
Cc1n[nH]c(C)c1CCC(=O)N/N=C/c1cccs1 was read as D2 PAM-1 6, D2 ag-1 -1, D2 antag 5, D2 ag-2 3, D2 PAM-2 -3, D3 ag 3% and D2 ag-3 1%.
For O=C(C1CCN(c2ncnc3c2nc2n3CCCCC2)CC1)N1CCN(c2ccccc2F)CC1 the results were D2 PAM-1 -12, D2 ag-1 28, D2 antag 5, D2 ag-2 6, D2 PAM-2 -3, D3 ag inconclusive and D2 ag-3 16%.
`CCc1ccc(OCC(O)CN2CCN(c3ccccc3)CC2)cc1` (stereo unspecified) gave D2 PAM-1 -13, D2 ag-1 74*, D2 antag 109*, D2 ag-2 inconclusive, D2 PAM-2 -12, D3 ag inconclusive and D2 ag-3 inconclusive.
For CCOC(=O)C1CCN(C(c2ccc(C)cc2)c2sc3nc(-c4ccco4)nn3c2O)CC1 (stereo unspecified) the results were D2 PAM-1 16 and D2 ag-1 0.
Screening O=C(COC(=O)c1ccccn1)NC(=O)c1ccccc1 returned D2 PAM-1 8, D2 ag-1 -1, D2 antag -11, D2 ag-2 -7, D2 PAM-2 -3, D3 ag -4% and D2 ag-3 -6%.

Screens as filed in PubChem.
